# Assay results: PubChem BioAssay (NCI)
# This is part of a sample that, as a whole, favours compounds with a hit. Of some 83,000 tested, about 20% had one in any assay.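 Values shown are percent growth following 48 h exposure of cells in 96-well plates to a single concentration of compound; below 10 was considered active.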 A number with no mark means an inactive call. Activity calls are given as the source filed them.
# Key:
# Experiment in all cases: NCI-60 one-dose screen, 48 h (100 = growth as untreated, 0 = no growth, -100 = all killed)
# Details in all cases: 10 µM unless noted
# NCI-H23 lung = test system: NCI-H23 lung
# NCI-H226 lung = test system: NCI-H226 lung
# NCI-H322M lung = test system: NCI-H322M lung
# HOP-62 NSCLC = test system: HOP-62 NSCLC
# NCI-H460 lung = test system: NCI-H460 lung
# HOP-92 NSCLC = test system: HOP-92 NSCLC
# NCI-H522 lung = test system: NCI-H522 lung
# A549/ATCC NSCLC = test system: A549/ATCC NSCLC
# 786-0 renal = test system: 786-0 renal
# COLO 205 colon = test system: COLO 205 colon
# DU-145 prostate = test system: DU-145 prostate
# K-562 leukemia = test system: K-562 leukemia
# MALME-3M melanoma = test system: MALME-3M melanoma
# MDA-MB-231 breast = test system: MDA-MB-231 breast
# RXF 393 renal = test system: RXF 393 renal
# SF-268 CNS = test system: SF-268 CNS
# SF-295 CNS = test system: SF-295 CNS
# SF-539 CNS = test system: SF-539 CNS
# UACC-257 melanoma = test system: UACC-257 melanoma
# M14 melanoma = test system: M14 melanoma
Compound,growth (NCI-H23 lung),growth (NCI-H226 lung),growth (NCI-H322M lung),growth (HOP-62 NSCLC),growth (NCI-H460 lung),growth (HOP-92 NSCLC),growth (NCI-H522 lung),growth (A549/ATCC NSCLC),growth (786-0 renal),growth (COLO 205 colon),growth (DU-145 prostate),growth (K-562 leukemia),growth (MALME-3M melanoma),growth (MDA-MB-231 breast),growth (RXF 393 renal),growth (SF-268 CNS),growth (SF-295 CNS),growth (SF-539 CNS),growth (UACC-257 melanoma),growth (M14 melanoma)
COc1cc2c(c(OC)c1OC)C(=O)CC(c1cccc(C(=O)Nc3ccc(Br)cc3)c1)O2 (stereo not given),60.3%,37.6%,59.9%,86%,78.8%,-8.2% (active),48.5%,78.8%,71.8%,81.7%,73%,6.2% (active),70%,50.8%,66.5%,64.2%,63.6%,82.8%,74.7%,57.7%
COC(=O)c1nc(-c2ccc(C)cc2)oc1N1CCOCC1,106%,94%,105%,98.3%,100%,102%,90.7%,88.4%,82.3%,111%,98.1%,95.6%,115%,105%,89.6%,98.1%,99%,95.9%,100%,102%
CC1(C)CC[C@]2(CO)CC[C@]3(C)[C@H](CC[C@@H]4[C@@]5(C)CC[C@H](O)C(C)(C)[C@@H]5CC[C@]43C)[C@H]2[C@H]1O,87.1%,79.1%,69.2%,54.6%,21%,105%,84.8%,56.8%,79.3%,93.8%,77.7%,83.9%,78.1%,26.5%,61.1%,83.7%,86.4%,12.8%,104%,99.7%
Cn1ccnc1C(=O)/C=C/c1ccc(C(=O)Nc2ccccc2F)cc1,27.4%,50.7%,14.6%,3.72% (active),-0.603% (active),16.2%,39.7%,17.1%,18.5%,32.7%,20.7%,12.6%,54.7%,-2.25% (active),16.4%,24.7%,6.25% (active),-8.53% (active),66.7%,8.56% (active)
C=CCOC(=O)C1=C(C)N(CC)C(=O)N(CC)C1c1c(Cl)n(C)c2ccccc12 (stereo not given),78.7%,95.1%,74.4%,84.1%,88.1%,21.6%,84.8%,63.7%,91.9%,96.9%,99.4%,93%,96.2%,80.6%,98.3%,87.3%,69.3%,88.2%,89.9%,75.1%
O=C1C2C(c3cccs3)C=C(c3ccc(Cl)cc3)N2C(=S)N1c1ccccc1 (stereo not given),94.2%,86.8%,102%,101%,108%,97.2%,98.6%,101%,102%,119%,110%,101%,115%,86.3%,102%,96.7%,104%,93%,105%,101%
Cc1c(CC(=O)Nc2ccccc2)nnn1-c1ccccc1,100%,109%,105%,108%,106%,108%,93.4%,107%,107%,112%,115%,101%,106%,118%,120%,104%,109%,100%,104%,108%
Cc1ccccc1NC(=O)c1sc2nc3c(cc2c1N)CCCC3,47.2%,63.4%,51.1%,27.4%,11%,17.3%,11.1%,34.3%,33.7%,15.5%,25.2%,17.6%,53.9%,52.5%,14.2%,49.6%,16.4%,8.72% (active),40.7%,27%
O=C(Nc1cccc2c1C(=O)c1cccc(NC(=O)c3ccc(C(=O)Nc4cccc5c4C(=O)c4cccc(NC(=O)c6ccccc6)c4C5=O)cc3)c1C2=O)c1ccccc1,98%,74.1%,98.8%,103%,111%,58.4%,84.7%,99.6%,109%,111%,115%,93.5%,101%,90.4%,103%,109%,108%,104%,95.1%,113%
CCN(CC)CCCNc1cc(OC)cc2cccnc12,99.3%,92.7%,107%,102%,105%,124%,94.7%,108%,102%,83.9%,105%,81.4%,133%,89.5%,96.5%,96.5%,105%,101%,107%,127%
CN(C)CCOc1ccc(/C(=C(/CCCCCCCCCC[P+](c2ccccc2)(c2ccccc2)c2ccccc2)c2ccccc2)c2ccccc2)cc1,-83.2% (active),-53.2% (active),-96.6% (active),-66% (active),-79.2% (active),-84.3% (active),-75.1% (active),-64.3% (active),-76.6% (active),-64% (active),-94.1% (active),-39.3% (active),-82.2% (active),-83.4% (active),-73.8% (active),-72.1% (active),-88.6% (active),-88.9% (active),-77.4% (active),-79.6% (active)
COc1ccc(-c2nc3cc(C(=O)NC4CCCCC4)ccc3n2C2CCCCC2)cc1,92.5%,115%,85.8%,101%,86.2%,121%,73.5%,89.4%,88.3%,73.6%,99.7%,49.5%,95.8%,101%,100%,91.7%,78.3%,88%,104%,88.7%
Cc1c2ccncc2c(C)c2c1c1ccccc1n2CCCCCC(=O)O,84.7%,75.6%,96.1%,83%,97.1%,80.6%,101%,89.8%,103%,109%,104%,92.5%,108%,81.2%,93.2%,86.6%,95.3%,90.2%,106%,103%
O=C(Nc1ccccc1CNc1nc(Nc2ccc(OCCN3CCCC3)cc2)ncc1Cl)NC1CCCCC1,87.2%,97%,109%,83.3%,89.8%,65.5%,113%,85.4%,-25.2% (active),89.3%,82.8%,6.79% (active),67.7%,69.7%,56.8%,73.1%,82%,84.3%,78.3%,31.1%
C=CN(C(=O)N1CCN(c2cc3c(cc2F)c(=O)c(C(=O)O)cn3C2CC2)CC1)c1nc(-c2ccc(C)cc2)cs1,13.4%,35.4%,20.8%,17.9%,9.77% (active),-10.4% (active),5.65% (active),15.7%,22.8%,16.7%,24.7%,18.5%,48.2%,21.5%,6.69% (active),26.3%,-5.02% (active),20.2%,54.2%,31.4%
